Several values for one entry are separate records, joined by “and”; a condition that tells them apart may be missing. Equal values may be shown once. Records with an inconclusive call do not appear. Activity calls are given as the source filed them. Unless noted, the call rests on the fitted dose curve; in most records, active means well fitted curve in the direction sought with a large enough effect in the repeat runs; inconclusive means weak or mixed curves; inactive means no such curve, though single readings can be large; an effect the other way counts as inactive or inconclusive.
Tests used:
[1] = qHTS assay to identify small molecule antagonists of the estrogen related receptor (ERR) signaling pathway from Tox21 library - cell viability counter screen (AID 1224834); further: nearly all actives have a fitted effect of over 30% in size; further: potency means the concentration at half of the fitted maximal effect
Outline: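 Multiplexed viability counter screen in ERR cells: 17.5 h compound exposure at 37 C, CellTiter-Fluor added, 30 min at 37 C/5% CO2, fluorescence read.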

[2] = target: Luciferin 4-monooxygenase (Photinus pyralis) (UniProt P08659); assay: qHTS assay to identify small molecule inhibitors of firefly luciferase (AID 1224835); further: nearly all actives have a fitted effect of over 25% in size; further: potency means the concentration at half of the fitted maximal effect
Outline: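 Inhibition of purified Photinus luciferase is measured by luminescence. Substrate levels (D-luciferin, ATP) sit at their KM values. Each compound is tested in a concentration series.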

[3] = qHTS assay to identify small molecule agonists of the constitutive androstane receptor (CAR) signaling pathway - cell viability counter screen (AID 1224836); further: nearly all actives have a fitted effect of over 45% in size; further: potency means the concentration at half of the fitted maximal effect
Outline: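 Compound titrations (15 concentrations) went onto HepG2-CYP2B6-hCAR cells 4 h after seeding, alongside PK11195 at a final 0.75 uM; a 23 h, 37 C/5% CO2 incubation preceded CellTiter-Fluor viability measurement.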

[4] = qHTS assay to identify small molecule antagonists of the constitutive androstane receptor (CAR) signaling pathway - cell viability counter screen (AID 1224837); further: nearly all actives have a fitted effect of over 45% in size; further: potency means the concentration at half of the fitted maximal effect
Outline: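 Read-out: CellTiter-Fluor fluorescence after 23 hr at 37 C/5% CO2. Cells: HepG2 double-stable for hCAR and CYP2B6-2.2kb. Compounds tested at 15 concentrations in the presence of CITCO, final concentration 50 nM.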

[5] = qHTS assay to identify small molecule antagonists of the estrogen related receptor signaling pathway with the pleiotropic PPARgamma coactivator (PGC) from Tox21 10K library - cell viability counter screen (AID 1224840; active means well fitted cell-killing curve with a large enough effect in the repeat runs, not every such curve was filed as active; further: nearly all actives have a fitted effect of over 40% in size; further: potency means the concentration at half of the fitted maximal effect)
Outline: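 Fluorescence read-out of CellTiter-Fluor viability reagent, added after cells had been exposed to compound in DMSO for 17.5 h at 37 C; 30 min development at 37 C/5% CO2. Cells: PGC/ERR line, 2,000/well.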

[6] = target: Nuclear receptor subfamily 1 group I member 3 (Homo sapiens) (UniProt Q14994); assay: qHTS assay to identify small molecule agonists of the constitutive androstane receptor (CAR) signaling pathway (AID 1224839); further: nearly all actives have a fitted effect of over 15% in size; further: potency means the concentration at half of the fitted maximal effect
Outline: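 In this screen, CAR-driven CYP2B6 promoter activity is measured by luminescence in HepG2-CYP2B6-hCAR cells after 24 h with test compounds and 0.75 uM PK11195 (final concentration).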

[7] = target: Nuclear receptor subfamily 1 group I member 3 (Homo sapiens) (UniProt Q14994); assay: qHTS assay to identify small molecule antagonists of the constitutive androstane receptor (CAR) signaling pathway (AID 1224838);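 further: HepG2 cells stably expressing hCAR with CYP2B6 luciferase reporter stimulated by CITCO; nearly all actives have a fitted effect of over 40% in size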; further: potency means the concentration at half of the fitted maximal effect
Outline: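 Read-out: ONE-Glo luciferase luminescence after 30 min at room temperature. HepG2-CYP2B6-hCAR double-stable cells, compounds in 15-point titration plus 50 nM CITCO final, 24 h at 37 C/5% CO2.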

[8] = target: Thyrotropin receptor (Homo sapiens) (UniProt P16473); assay: qHTS assay to identify small molecule agonists of the thyroid stimulating hormone receptor (TSHR) signaling pathway (AID 1224843; calls by dose curve; further: nearly all actives have a fitted effect of over 45% in size; further: potency means the concentration at half of the fitted maximal effect)
Outline: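 A cell-based cAMP HTRF format was run in TSHR-transfected HEK293 cells, 800 per well. Treatment: 30 min, room temperature. Detection: 1 h with labelled cAMP and anti-cAMP cryptate. Concentration-response over 15 points, three replicates.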

[9] = qHTS assay to identify small molecule agonists of the estrogen related receptor signaling pathway with the pleiotropic PPARgamma coactivator (PGC) from Tox21 10K library (AID 1224842); further: nearly all actives have a fitted effect of over 15% in size
Outline: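 Luminescence from One-Glo (30 min, room temperature) measured after PGC/ERR cells had 18 h at 37 C with pinned compound (23 nL in DMSO). Cells had been seeded at 2,000 per well and pre-incubated 6 h.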

[10] = qHTS assay to identify small molecule antagonists of the estrogen related receptor signaling pathway with the pleiotropic PPARgamma coactivator (PGC) from Tox21 10K library (AID 1224841; call rule not given here; further: actives are mostly falling curves and most rising ones were filed inactive; nearly all actives have a fitted effect of over 50% in size; further: potency means the concentration at half of the fitted maximal effect)
Outline: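 Luminescence read-out (One-Glo luciferase reagent, 30 min at room temperature) from PGC/ERR cells exposed to DMSO-dissolved test compounds for 18 h at 37 C; cells, 2,000 per well, had been preincubated 6 h before compound transfer.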

Measured: Potency

Nuclear receptor subfamily 1 group I member 3 (Homo sapiens), sequence (Q14994 whole entry, looked up): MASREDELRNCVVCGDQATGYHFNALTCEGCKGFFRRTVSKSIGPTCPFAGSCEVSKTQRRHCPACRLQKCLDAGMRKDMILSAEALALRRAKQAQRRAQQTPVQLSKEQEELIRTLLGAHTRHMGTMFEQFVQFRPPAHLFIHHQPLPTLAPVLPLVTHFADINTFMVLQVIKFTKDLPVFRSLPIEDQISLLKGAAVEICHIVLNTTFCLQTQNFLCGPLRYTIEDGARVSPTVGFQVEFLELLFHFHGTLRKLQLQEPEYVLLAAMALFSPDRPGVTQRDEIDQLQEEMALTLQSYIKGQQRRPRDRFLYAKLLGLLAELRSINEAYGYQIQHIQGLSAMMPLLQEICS
Luciferin 4-monooxygenase (Photinus pyralis), sequence (P08659 whole entry, looked up): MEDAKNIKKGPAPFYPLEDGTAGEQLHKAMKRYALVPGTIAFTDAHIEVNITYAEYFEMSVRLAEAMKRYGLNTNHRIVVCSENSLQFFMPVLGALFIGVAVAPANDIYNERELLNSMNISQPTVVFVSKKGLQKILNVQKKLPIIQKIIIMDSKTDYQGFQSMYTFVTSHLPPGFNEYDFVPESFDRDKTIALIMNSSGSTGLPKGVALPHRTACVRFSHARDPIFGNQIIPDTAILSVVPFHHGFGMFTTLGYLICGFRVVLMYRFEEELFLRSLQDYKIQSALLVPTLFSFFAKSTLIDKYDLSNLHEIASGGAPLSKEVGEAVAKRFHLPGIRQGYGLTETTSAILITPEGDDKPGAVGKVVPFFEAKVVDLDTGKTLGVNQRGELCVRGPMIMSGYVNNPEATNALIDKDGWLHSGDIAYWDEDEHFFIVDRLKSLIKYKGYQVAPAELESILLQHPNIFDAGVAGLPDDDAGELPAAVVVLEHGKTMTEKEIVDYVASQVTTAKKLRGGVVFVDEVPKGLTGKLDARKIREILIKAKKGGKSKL
Thyrotropin receptor (Homo sapiens), sequence (P16473 whole entry, looked up): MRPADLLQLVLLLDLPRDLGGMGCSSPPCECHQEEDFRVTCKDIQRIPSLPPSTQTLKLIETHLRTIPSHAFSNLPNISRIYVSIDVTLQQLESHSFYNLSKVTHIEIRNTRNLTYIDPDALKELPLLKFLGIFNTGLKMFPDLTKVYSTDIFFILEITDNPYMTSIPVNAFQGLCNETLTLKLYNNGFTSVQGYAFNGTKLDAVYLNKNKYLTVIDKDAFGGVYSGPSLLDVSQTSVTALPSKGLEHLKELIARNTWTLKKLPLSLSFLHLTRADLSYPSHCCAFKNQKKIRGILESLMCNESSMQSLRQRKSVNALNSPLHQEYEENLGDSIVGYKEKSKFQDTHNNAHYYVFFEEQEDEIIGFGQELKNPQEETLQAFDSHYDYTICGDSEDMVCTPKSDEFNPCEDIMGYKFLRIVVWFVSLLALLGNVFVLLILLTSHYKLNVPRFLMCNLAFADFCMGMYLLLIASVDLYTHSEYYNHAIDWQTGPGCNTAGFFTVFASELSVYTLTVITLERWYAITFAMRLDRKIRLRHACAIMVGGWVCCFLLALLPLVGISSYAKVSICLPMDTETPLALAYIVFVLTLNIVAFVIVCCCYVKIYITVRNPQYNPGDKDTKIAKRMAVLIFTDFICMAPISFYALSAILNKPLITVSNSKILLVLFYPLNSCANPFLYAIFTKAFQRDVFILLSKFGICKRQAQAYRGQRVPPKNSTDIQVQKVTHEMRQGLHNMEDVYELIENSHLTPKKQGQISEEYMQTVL

O=Cc1cc(O)ccc1Br
active: [2] 57.2 µM
inactive: [1] | [3] | [4] | [5]

CCCCCCCCCCCCCCCS(=O)(=O)Oc1ccccc1
inactive: [1] | [2] | [3] | [4] | [6] | [5]

CN(C/C=C/C#CC(C)(C)C)Cc1cccc2ccccc12
not listed: [6] | [9] | [10]
inactive: all other assays above

Cc1cccc(S(=O)(=O)O)c1C
not listed: [6] | [9] | [10]
inactive: all other assays above

CC(C)OC(=O)c1cc2c(OCC(O)CNC(C)(C)C)cccc2[nH]1 (stereo not given)
inactive: [1] | [2] | [3] | [4] | [5]

CC(=O)N1CCN(c2ccc(OC[C@H]3CO[C@](Cn4ccnc4)(c4ccc(Cl)cc4Cl)O3)cc2)CC1
inactive: [2] | [9]
active: [1] 27.3 µM | [3] 48.6 µM | [4] 48.6 µM | [5] 24.3 µM

CCOC(=O)O[C@]1(C(=O)OCCl)CC[C@H]2[C@@H]3CCC4=CC(=O)C=C[C@]4(C)[C@H]3[C@@H](O)C[C@@]21C
inactive: [1] | [2] | [3] | [4] | [5]

Cc1cc(O)c(C(C)(C)C)cc1Sc1cc(C(C)(C)C)c(O)cc1C
active: [1] 30.6 µM | [3] 48.5 µM | [4] 54.4 µM | [5] 30.6 µM | [10] 21.6 µM
inactive: [2] | [6] | [9]

CCc1cc(Cc2cc(CC)cc(C(C)(C)C)c2O)c(O)c(C(C)(C)C)c1
active: [1] 54.5 µM | [3] 61.1 µM | [4] 61.1 µM | [5] 43.3 µM
inactive: [2] | [6] | [9]

C=CC(=O)OCC(CO)(COC(=O)C=C)COC(=O)C=C
active: [1] 6.88 µM and 13.7 µM | [3] 13.7 µM and 54.5 µM | [4] 9.72 µM and 24.3 µM | [5] 6.13 µM and 12.2 µM | [10] 13.7 µM and 24.3 µM | [8] 6.13 µM and 9.69 µM
inactive: [2] | [9]

CC(C)(C)c1ccc(C(=O)O)cc1
inactive: [1] | [3] | [4] | [5]
active: [2] 35.6 µM

CCCCC(CC)COC(=O)c1ccccc1C(=O)O (stereo not given)
not listed: [7] | [8] | [10]
inactive: all other assays above

CC(=O)SC[C@@H](Cc1ccccc1)C(=O)NCC(=O)OCc1ccccc1
inactive: [1] | [2] | [3] | [4] | [5]

CC(C)(C)NC(=O)[C@@H]1C[C@@H]2CCCC[C@@H]2CN1C[C@@H](O)[C@H](Cc1ccccc1)NC(=O)[C@H](CC(N)=O)NC(=O)c1ccc2ccccc2n1
active: [1] 24.7 µM | [3] 31 µM | [4] 24.7 µM | [5] 31 µM | [10] 27.7 µM | [8] 27.7 µM
inactive: [2] | [6] | [9]

CC[C@H](c1ccc(O)cc1)[C@@H](CC)c1ccc(O)cc1
active: [1] 27.3 µM | [7] 0.473 µM
inactive: [2] | [3] | [4] | [5]

NNc1nc(-c2ccccc2)cs1
active: [1] 7.05 µM | [2] 32.6 µM | [6] 49.9 µM
not listed: [5] | [10]
inactive: all other assays above

Fc1ccc(C(c2ccc(F)cc2)N2CCN(C/C=C/c3ccccc3)CC2)cc1
active: [1] 26.6 µM
not listed: [5] | [7] | [10]
inactive: all other assays above

CC(C)C(C)(C)C(C)(C)C(C)(C)S
inactive: [1] | [2] | [3] | [4] | [5]

CCC(Cl)C(Cl)C(Cl)CC(Cl)C(Cl)C(C)Cl (stereo not given)
inactive: [1] | [2] | [3] | [4] | [5]

CCCCCCCC/C=C\CCCCCCCCOCCO
active: [1] 35.5 µM | [3] 25.1 µM | [4] 31.6 µM | [5] 63.1 µM
inactive: [2] | [6]

CCN(C(=O)c1cc(C)cc(OC[C@H](C)Nc2ccncc2)c1)C(C)C
inactive: [1] | [2] | [3] | [4] | [5]

CSc1ccc(C(=O)c2[nH]c(=O)[nH]c2C)cc1
inactive: [1] | [2] | [3] | [4] | [6] | [5]

CC(=O)OCC(C)OC(C)=O (stereo not given)
inactive: [1] | [2] | [3] | [4] | [5]

CC(=O)S[C@@H]1CC2=CC(=O)CC[C@]2(C)[C@H]2CC[C@@]3(C)[C@@H](CC[C@@]34CCC(=O)O4)[C@H]12
inactive: [1] | [2] | [3] | [4] | [6] | [8]

O=C(Nc1cccc(Cl)c1)OCC#CCCl
inactive: [9]
active: [1] 54.5 µM | [2] 44.8 µM | [3] 54.5 µM | [4] 38.6 µM | [5] 48.6 µM | [10] 21.7 µM

O=C1Cc2cc(CCN3CCN(c4nsc5ccccc45)CC3)c(Cl)cc2N1
active: [1] 29.8 µM
not listed: [5] | [10]
inactive: all other assays above

CCCCCCCCCCCC[N+](C)(C)CCCCCCCCCCCC
active: [1] 27.3 µM | [2] 79.6 µM | [3] 27.3 µM | [4] 24.3 µM | [5] 27.3 µM | [8] 24.3 µM
inactive: [6] | [9]

C=C(C)C(=O)OCC[N+](C)(C)C
inactive: [1] | [2] | [3] | [4] | [7] | [5]

Clc1ccc2n[nH]nc2c1
not listed: [7] | [9] | [10]
inactive: all other assays above

CCC1OCC(COc2ccc(Oc3ccccc3)cc2)O1 (stereo not given)
inactive: [1] | [3] | [4] | [5] | [10]
active: [2] 17.8 µM | [6] 21.7 µM

CC(C)CCCCCCCCCCCCCCC(=O)O
active: [2] 35.6 µM
not listed: [7] | [8] | [10]
inactive: all other assays above

Clc1ccc2nsnc2c1NC1=NCCN1
not listed: [7]
inactive: all other assays above

CCCCCCCCCCCCCC[P+](CCCC)(CCCC)CCCC (tested in a mixture with another compound)
inactive: [2] | [6] | [8]
active: [1] 24.5 µM | [3] 19.4 µM | [5] 17.3 µM

CCCCN1CCCC[C@H]1C(=O)Nc1c(C)cccc1C
inactive: [1] | [2] | [3] | [4] | [5] | [8]

Cc1cc(CCN2CCN(c3nsc4ccccc34)CC2)cc2c1NC(=O)CC2(C)C
inactive: [2] | [7] | [9]
active: [1] 30.6 µM | [4] 54.5 µM | [6] 21.7 µM | [5] 27.3 µM | [10] 7.7 µM

O=c1[nH]cnc2nc[nH]c12
not listed: [4]
inactive: all other assays above

CCOC(=O)O[C@H](C)OC(=O)c1ccc2c(c1)cc(C(=O)NC1CCN(C(C)C)CC1)n2Cc1cc(-c2ccc(Cl)s2)on1
active: [1] 28.6 µM | [4] 64.1 µM | [7] 64.1 µM | [5] 22.7 µM
inactive: [2] | [6]

C[C@@H]1C[C@H]2[C@@H]3CCC4=CC(=O)C=C[C@]4(C)[C@@]3(Cl)[C@@H](O)C[C@]2(C)[C@@]1(OC(=O)c1ccco1)C(=O)CCl
inactive: [2] | [3] | [4] | [9] | [8]
active: [1] 23.7 µM | [10] 23.7 µM

NC(=O)CC[C@@H]1NC(=O)[C@H](Cc2ccccc2)NC(=O)[C@H](Cc2ccc(O)cc2)NC(=O)CCSSC[C@@H](C(=O)N2CCC[C@H]2C(=O)N[C@@H](CCCN=C(N)N)C(=O)NCC(N)=O)NC(=O)[C@H](CC(N)=O)NC1=O
inactive: [1] | [2] | [4] | [7] | [5]

From PubChem BioAssay (Tox21)
